Assay outcomes from PubChem.
Shown are actives, neighbours in structure and some others; about 7.2% of the full set was active somewhere.
Tau fil binding – qHTS Assay for Tau Filament Binding; Microtubule-associated protein tau (Homo sapiens), P10636; recombinant tau filaments, thioflavin S fluorescence, 15 h; filaments grown with octadecylsulfate alongside compound; Potency, µM (titrated, usually from 57.1 µM), for inactives: top-dose activity change, negative = inhibition; 2% of 71,000 active; AID 596, 2007;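 further: on the % scale 0 is the no-effect control and ±100 the full control effect; actives lower thioflavin S fluorescence by blocking filaments or displacing dye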
Target sequence (P10636 whole entry, looked up): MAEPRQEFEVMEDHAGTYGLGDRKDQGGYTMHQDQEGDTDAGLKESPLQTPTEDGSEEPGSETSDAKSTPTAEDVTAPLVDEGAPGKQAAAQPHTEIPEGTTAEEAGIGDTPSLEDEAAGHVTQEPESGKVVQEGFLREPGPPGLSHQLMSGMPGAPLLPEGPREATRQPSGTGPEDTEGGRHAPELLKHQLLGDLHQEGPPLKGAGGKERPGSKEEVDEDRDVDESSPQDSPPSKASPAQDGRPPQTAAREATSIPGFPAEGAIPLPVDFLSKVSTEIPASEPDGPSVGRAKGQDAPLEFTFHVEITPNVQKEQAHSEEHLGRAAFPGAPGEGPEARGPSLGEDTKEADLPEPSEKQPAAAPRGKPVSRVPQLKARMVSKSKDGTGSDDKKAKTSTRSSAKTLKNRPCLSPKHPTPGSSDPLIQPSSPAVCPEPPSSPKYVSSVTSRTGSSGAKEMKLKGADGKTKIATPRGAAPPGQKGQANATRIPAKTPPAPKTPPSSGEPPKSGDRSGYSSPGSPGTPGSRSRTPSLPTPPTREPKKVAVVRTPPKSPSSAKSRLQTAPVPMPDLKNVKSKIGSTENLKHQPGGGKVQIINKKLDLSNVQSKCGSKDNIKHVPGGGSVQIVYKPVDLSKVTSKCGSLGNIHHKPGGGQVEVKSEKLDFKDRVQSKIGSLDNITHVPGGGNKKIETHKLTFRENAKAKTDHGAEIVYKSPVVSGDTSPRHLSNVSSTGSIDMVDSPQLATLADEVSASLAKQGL
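ThS-based fibril read: tau 1 uM final, inducer ODS 30 uM final, 37 C for 15 h, ex 450/em 510 nm.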
Bst PK mod – Pyruvate Kinase; purified pyruvate kinase, luminescence ATP production; ribose 5-phosphate activator present at AC10; Potency, µM; 1.2% of 51,000 active; AID 361, 2006; in the data active means potency below about 11 µM; inconclusive means mostly about 12 µM to 25 µM;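 the screen sought inhibitors and activators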;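 further: scaled between full activation by ribose 5 phosphate and full inhibition by luteolin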
TSHR ag – qHTS Assay for Agonists of the Thyroid Stimulating Hormone Receptor; 0.48% of 73,000 active; AID 926, 2007; Potency, µM (doses to about 57.1 µM), for the others: at the top dose activation, usual class: activators; HEK293-CNG-TSHR cells (CNG channel as cAMP sensor), membrane potential dye, cAMP; Thyrotropin receptor (Homo sapiens), P16473; active means well fitted activation curve with a large enough effect in the main read-out, with a control signal flat, not every such curve was filed as active; inconclusive means small, poorly fitted or top-dose-only effect, or a change in a side signal; inactive means no such curve, though single readings can be large or run the other way; % of control where 0% means no effect;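 further: the control signal comes from parental cells without the receptor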
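HEK 293 cells stably expressing TSHR and a cAMP-gated CNG channel; parental CNG-only cells as counterscreen. Cells preloaded 60 min with membrane potential dye plus 100 uM RO 20-1724, then compound 30 min; fluorescence read at 590 nm.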
HEK293 cAMP cs – qHTS Assay for Agonists of the Thyroid Stimulating Hormone Receptor: Activators of Intracellular cAMP Concentrations in Parental HEK 293. parental HEK293 CNG cAMP sensor, membrane potential fluorescence. Potency, µM (series often up to 57.1 µM), inactives show at the top dose activation, usual class: activators. 2.5% of 73,000 active; further: % of control where 0% means no effect; nearly all actives have a fitted effect of over 55% in size
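Parental HEK 293 cells stably expressing a cAMP-gated CNG channel were loaded with membrane potential dye containing 100 uM RO 20-1724 for 60 min. Compound added for 30 min; depolarization read as fluorescence intensity at 590 nm.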
FLuc inh – qHTS Assay for Inhibitors of Firefly Luciferase. purified firefly luciferase, luminescence, 8 min. Potency, µM (top dose mostly 57.1 µM), inactives show top-dose activity change, negative = inhibition, actives largely listed as inhibitors. 2.2% of 72,000 active. Luciferin 4-monooxygenase (Photinus pyralis), P08659; further: on the % scale 0 is the no-effect control and ±100 the full control effect; nearly all actives have a fitted effect of over 40% in size
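Substrate buffer containing 10 uM ATP (pH 7.2 imidazole, Mg2+, KCl, detergent, BSA) is dispensed, compound pinned in, then luciferase/luciferin detector mix added. After 8 min at ambient temperature, light output is measured.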
ERK AVP inh – qHTS Assay for Inhibitors of the ERK Signaling Pathway using a Homogeneous Screening Assay; Potency, µM (doses to about 57.5 µM), for the others: at the highest dose activity, negative = inhibition, actives largely listed as inhibitors; HEK293-V1b, vasopressin-stimulated pERK AlphaScreen; 0.99% of 72,000 active; further: on the % scale 0 is the no-effect control and ±100 the full control effect; nearly all actives have a fitted effect of over 55% in size
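Overnight-seeded V1b-HEK293 cells in 1% FBS got compound, then vasopressin (25 nM final, 5 min, 37C), then lysis buffer. AlphaScreen detection of phospho-ERK; activity normalized to basal and full-stimulation controls.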
Active calls of the source: *; u = inconclusive; x = no result shown; ! = a repeat was not active; [ ] = remark or other dose. Unless noted, the call rests on the fitted dose curve; in most records, active means well fitted curve in the direction sought with a large enough effect; inconclusive means small, poorly fitted or top-dose-only effect, or another doubt; inactive means no such curve, though single readings can be large; an effect the other way counts as inactive or inconclusive. Potency means the concentration at half of the fitted maximal effect.

SMILES	Tau fil binding	Bst PK mod	TSHR ag	HEK293 cAMP cs	FLuc inh	ERK AVP inh
C=CCN1CC[C@]23c4c5ccc(O)c4O[C@@H]2C(=O)CC[C@@]3(O)[C@H]1C5	1.2%	x	3.3%	9.8%	2.1%	6.2%
N#CC(C#N)=Cc1cc(O)c(O)c(O)c1	10.5%	x	u	u	-3.5%	11.8%
O=C1OCCN1P(=O)(c1ccccc1)c1ccccc1	-20.7%	x	-9.9%	9.9%	0.5%	-1.9%
O=C1C[C@@H]2OCC=C3CN4CC[C@]56c7ccccc7N1[C@H]5[C@@H]2[C@H]3C[C@@H]46	u	x	6.6%	6.0%	2.1%[11.4 µM]	x
Nc1nc(N)c(Cn2ccnc2)c(=O)[nH]1	5.4%[11.4 µM]	x	u	u	2.4%[11.4 µM]	1.6%[11.5 µM]
Oc1c(Cl)c(Cl)c(Cl)c(Cl)c1Cl	x	x	u	31.6µM*	x	28.3%
C=CCn1c(O)c(C(C)=Nc2ccc(N(CC)CC)cc2)c(=O)[nH]c1=O	15.8µM*	>57	x	-8.0%	0.4%	-19.5%
C[C@@]12CC[C@H]3[C@@H](CC[C@H]4C[C@@H](O)CC[C@]43C)[C@H]1CC[C@@H]2C(=O)C[C@H](O)C(F)(F)F	16.9%[11.4 µM]	x	9.1%[11.4 µM]	-0.8%[11.4 µM]	3.2%[11.4 µM]	11.3%[11.5 µM]
N#C/C(=C\c1ccc(O)c(O)c1)C(N)=S	78.4%	x	u	u	25.1µM*!	15.8µM*!
c1coc(CNc2ncnc3nc[nH]c23)c1	7.7%	x	u	5.01µM*!	3.2%	-12.5%
CCCCc1ccc2[nH]cc(CCN)c2c1	15.8µM*	>57	-10.1%	-1.9%	3.4%	-4.7%
CCNC(C)(C)[C@@H](SS)c1ccc(Br)cc1	3.8%[11.4 µM]	x	-1.2%[11.4 µM]	-12.1%[11.4 µM]	2.4%[11.4 µM]	2.6%[11.5 µM]
C(=C/c1ccccc1)/CN1CCN(CCOC(c2ccccc2)c2ccccc2)CC1	u	x	31.6µM*	6.5%	0.0%	u
N[C@@H](Cc1cc(O)c(O)cc1O)C(=O)O	25.1µM*	x	6.0%	-4.3%	-3.7%	-27.0%
N#CCCCC[N+]12CN3CN(CN(C3)C1)C2	13.7%[11.4 µM]	x	8.6%[11.4 µM]	-1.4%[11.4 µM]	3.6%[11.4 µM]	-0.8%[11.5 µM]
CC(C)[C@H]1C(=O)N2CCC[C@@H]2[C@]2(O)O[C@@](NC(=O)[C@H]3C=C4c5cccc6[nH]cc(c56)C[C@H]4N(C)C3)(C(C)C)C(=O)N12	323.4%	x	-5.5%	-5.2%	-1.1%[11.4 µM]	x
CCC(=NC(C)c1ccccc1)c1c(O)n(C)c(=O)n(C)c1=O (centres undefined)	3.4%	>57	u	u	5.0%	-20.6%
NCCc1c[nH]c2ccccc12	3.2%	x	-2.3%	-3.3%	0.9%	4.1%
CCN[C@]1(c2cccs2)CCCCC1=O	8.6%[25.6 µM]	x	5.01µM*	5.8%[25.6 µM]	1.0%[25.5 µM]	-29.3%[25.7 µM]
COS(C)(=O)=O	9.6%	x	u	-27.8%	x	-6.0%
C[C@@](Br)(C(=O)O)[C@H](Br)C(=O)O	-0.4%[11.4 µM]	x	5.3%[11.4 µM]	2.0%[11.4 µM]	0.6%[11.4 µM]	7.2%[11.5 µM]
C[Se]C[C@@H](N)C(=O)O	5.3%	x	x	12.3%	-6.5%	u
O=C(O)c1cc2ccccc2oc1=O	10.3%	x	u	20µM*	0.6%	x
COC[C@@H]1OC(=O)c2coc3c2[C@]1(C)C1=C(C3=O)[C@H]2CCC(=O)[C@]2(C)C[C@@H]1OC(C)=O	37.9%	x	4.2%	8.5%	-5.8%	x
CN1CC[C@]2(C)c3cc(O)ccc3N(C)[C@@H]12	31.6µM*!	x	0.7%	-1.5%	-0.9%[11.4 µM]	-7.2%[25.7 µM]
CCN1C(=O)c2ccccc2Sc2ccc(C(=O)N3CCC4(CC3)OCCO4)cc21	4.0%	>57	4.3%	10.3%	1.2%	-7.2%
NNCc1cccc(O)c1	-0.2%	x	3.3%	7.0%	31.6µM*	u
c1ccc(C(OCCN2CCNCC2)c2ccccc2)cc1	-8.9%	>57	3.7%	10.1%	1.4%	-26.2%
C=CCn1c(O)c(C(CC)=Nc2ccc(N(CC)CC)cc2)c(=O)[nH]c1=O	-24.3%	>57	3.6%	3.3%	0.9%	12.1%
